Assay outcomes from PubChem BioAssay.
The list is not random: actives were taken first. Their share in the collection is about 1.6%.
Platelet DG rel: inhibitors of platelet dense granule secretion, primary screen, cell-based, MLPCN, human platelets; inhibition, %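 (compounds screened at 7.5 µM in platelet-rich plasma)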; human platelet-rich plasma, SFLLRN dense granule ATP release, luminescence; 0.22% of 300,000 active;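 active = mean replicate score, as percent of positive control, at or above 50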
STAT1 blocker: STAT1 signaling inhibitors, primary screen, cell-based, HTS, luciferase reporter. inhibition, % at 5.5 µM. 0.35% of 200,000 active. NIH 3T3 STAT1-luciferase reporter, IFN-gamma, luminescence. AID 920, 2007;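 active = inhibition above a set limit, the mean inhibition across all tested compounds plus 3 SD, cut at about 34% in these data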
PPC-1+TRAIL kill: compounds killing PPC-1 cancer cells with TRAIL present, primary screen, TRAIL potentiator project, ATPLite luminescence, uHTS. cell killing (% activity), % at 4 µM or 5 µM. PPC-1 cells + TRAIL, ATPLite viability luminescence. 0.41% of 220,000 active;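 active = cell killing above 50% in the first pass at 4 µM, then a duplicate retest at 5 µM averaging 50% or more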
TRAIL sens C8: viability loss with TRAIL in NB7+C8 cells, primary screen, TRAIL sensitizer project, cell-based, ATPlite luminescence | 1% of 360,000 active | inhibition (viability loss, TRAIL sensitization), % at 10 µM;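 active = compounds causing at least 50% loss of cell viability in the single-dose screen, relative to plate controls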
STAT3 blocker: IL-6 driven STAT3 reporter inhibitors, primary screen, U3A cells, luciferase, luminescence, MLSCN library. 0.89% of 190,000 active. IL-6 STAT3-luciferase reporter; host cell line lacks STAT1. inhibition, % at 5.5 µM. AID 862, 2007;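 active = inhibition above the mean inhibition across all screened compounds plus 3 SD, cut at about 44% in these data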
PPC-1 tox: cytotoxicity in PPC-1 cells, confirmation, cytotoxicity control for TRAIL apoptosis potentiator project, cell-based, ATP content luminescence; shares compounds with PPC-1+TRAIL kill; PPC-1 viability, ATPlite luminescence, overnight; cytotoxicity, % at 5 µM; 50% of 1,200 active; AID 1447, 2008;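 active = reconfirmed compounds whose average cytotoxicity reaches 50% or more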
Large screens that a line does not name were inactive (follow-up assays come after a bar, where shown).

N#Cc1cnc2nc1NCCCCCCC2	none (no result: Platelet DG rel, STAT1 blocker, PPC-1+TRAIL kill, STAT3 blocker)
O=C(Nc1nc(-c2ccc(Cl)cc2Cl)cs1)c1ccc(OCC2CCCO2)cc1 (centres undefined)	none
Cc1ccc(C)c(S(=O)(=O)Nc2ccc(C(N)=O)cc2)c1	none
CCN(CCc1ccccc1)c1ccc2c(c1)C1CC2CCN1Cc1ccccc1 (centres undefined)	none (no result: Platelet DG rel, STAT1 blocker, PPC-1+TRAIL kill, STAT3 blocker)
COc1ccc(-n2c(C)cc(/C=C3/SC(=O)N(CC(=O)N4CCOCC4)C3=O)c2C)cc1	none
CN(C)S(=O)(=O)Oc1cccc(C(=O)Nc2ccccc2Cl)c1	none
Cc1ccc(S(=O)(=O)Nc2ccc(-c3cn4ccc(C)cc4n3)cc2)cc1	none
Cc1ccc(-c2nnc(Nc3ccccc3)o2)cc1	STAT1 blocker 72, PPC-1+TRAIL kill 84, TRAIL sens C8 81, STAT3 blocker 101 | PPC-1 tox 85
COc1ccc(/C=C/C2=NN(C)C(=O)CC2)cc1	PPC-1+TRAIL kill 53, TRAIL sens C8 53 | PPC-1 tox inactive
CC1(C(=O)Nc2ccc3c(c2)OCCO3)CSCC(=O)N1CC(F)(F)F (centres undefined)	none (no result: Platelet DG rel, STAT1 blocker, PPC-1+TRAIL kill, STAT3 blocker)
O=C1CCC(=O)N1c1nc2nc(-c3ccccc3)cc(-c3ccccc3)n2n1	none | PPC-1 tox inactive
Cc1cc(C(=O)CN2C(=O)c3ccccc3S2(=O)=O)c(C)n1CC1CCCO1 (centres undefined)	STAT1 blocker 79, PPC-1+TRAIL kill 86, TRAIL sens C8 83, STAT3 blocker 112 | PPC-1 tox 85
CCOC(=O)c1cnn(-c2ncnc3c2oc2ccccc23)c1N	none (no result: STAT1 blocker, STAT3 blocker) | PPC-1 tox inactive
Cc1cc2c(c(=O)o1)C1(C(=O)N(CC(=O)O)c3ccccc31)C(C#N)=C(N)O2 (centres undefined)	none
O=C(Nc1ccc([N+](=O)[O-])cc1)C(=O)Nc1cccc(C(=O)O)c1	Platelet DG rel 83, PPC-1+TRAIL kill 75, TRAIL sens C8 86 (no result: STAT1 blocker, STAT3 blocker) | PPC-1 tox 70
NNC(=O)c1cc2c(s1)CCCCCC2	none | PPC-1 tox inactive
O=C(CN1C(=O)C2(OCCCO2)c2ccccc21)NCc1ccccc1	none | PPC-1 tox inactive
COc1ccc(/C=C/C(=O)NC(=S)NNC(=O)Cc2cccs2)cc1	none | PPC-1 tox inactive
Cc1ccc(C(=O)N(C)c2ccc(OCC(=O)N3c4ccc(C)cc4C4CN(C)CCC43)cc2)cc1 (centres undefined)	PPC-1+TRAIL kill 52, TRAIL sens C8 52 | PPC-1 tox inactive
O=C(Nc1nc2cc3c(cc2s1)OCCO3)c1ccncc1	none (no result: Platelet DG rel) | PPC-1 tox inactive
Cc1ccc(Nc2nc(N)nc(CN3CCN(c4ccccc4)CC3)n2)cc1Cl	none
COC(=O)c1ccc(N/C=C\C(=O)c2ccc3c(c2)OCO3)cc1	none
CC(=O)Nc1ccc(C(=O)OCC(=O)Nc2c(C)n(C)n(-c3ccccc3)c2=O)cc1	none (no result: Platelet DG rel, STAT1 blocker, PPC-1+TRAIL kill, STAT3 blocker)
COc1ccc(-c2cc3nc(C)n(N)c(=O)c3s2)cc1	Platelet DG rel 87.0, PPC-1+TRAIL kill 89.2, TRAIL sens C8 86.4 (no result: STAT1 blocker, STAT3 blocker) | PPC-1 tox 90.5
CS(=O)(=O)c1ccc2nc(NC(=O)c3ccco3)sc2c1	TRAIL sens C8 56.9 | PPC-1 tox inactive
Clc1ccc2nc(-c3ccc4c(c3)OCO4)cn2c1	STAT1 blocker 65, PPC-1+TRAIL kill 80, TRAIL sens C8 79, STAT3 blocker 83 | PPC-1 tox 74
O=C(c1ccc2c3n(nc2c1)-c1ccccc1CO3)N1CCCCC1	PPC-1+TRAIL kill 58, TRAIL sens C8 70 (no result: STAT1 blocker, STAT3 blocker) | PPC-1 tox 60
O=C(Nc1nccs1)c1cc2c(s1)CCCCC2	STAT1 blocker 70, PPC-1+TRAIL kill 84, TRAIL sens C8 90, STAT3 blocker 95 | PPC-1 tox 78
COc1ccc(S(=O)(=O)Nc2ccc3c(c2)n(C)c(=O)n3C)cc1C	none (no result: STAT1 blocker, PPC-1+TRAIL kill, STAT3 blocker)
C=CCn1c(C)cc(C(=O)Cn2nc(C(=O)O)c3ccccc3c2=O)c1C	TRAIL sens C8 78 | PPC-1 tox inactive
Oc1ccc(-n2cnnn2)cc1	none | PPC-1 tox inactive
CC(=O)Nc1cccc(NC(=O)c2csc(C)c2)c1	none (no result: STAT1 blocker, PPC-1+TRAIL kill, STAT3 blocker)
CCN(CC)CCCNC1=C(Cl)C(=O)c2ccccc2C1=O	TRAIL sens C8 94 | PPC-1 tox inactive
COc1cccc(S(=O)(=O)Nc2ccc3c(c2)C(=O)N(C)C[C@H](OC)[C@H](C)CN[C@@H](C)CO3)c1	none (no result: Platelet DG rel, STAT1 blocker, PPC-1+TRAIL kill, STAT3 blocker)
